Screening data as filed in PubChem BioAssay.
These entries were drawn from the full list.
aSyn 5UTR act = Activators via SNCA 5'UTR binding, MLPCN; alpha-synuclein 5'UTR reporter, activators screen; activity score, % (tested at 7.5 µM), hits read low; 7.1% of 300,000 active; in the data active means activity score below about -60%
Large screens that a line does not name were inactive.

Oc1ccc(NCc2ccc(OCc3ccccc3)cc2)cc1	aSyn 5UTR act -100.2
O=C(COc1ccccc1Br)Nc1ccc2c(c1)OCCCO2	aSyn 5UTR act -133
CSc1ccc(/C=N/NC(=O)c2ccccc2Cl)cc1	aSyn 5UTR act -109
Cc1nc(Nc2nc3c(c(=O)[nH]2)CCC3)nc2ccccc12	none
COc1ccc(-c2noc(-c3cccs3)n2)cc1OC	aSyn 5UTR act -174
CSC(=S)N/N=C/c1ccc(N(C)C)cc1	aSyn 5UTR act -96
C=CCn1c(COc2ccc(OC)cc2)nc2ccccc21	aSyn 5UTR act -75
COc1ccccc1/C=C/c1nc(C#N)c(N(C)C)o1	aSyn 5UTR act -196.1
CCc1cc2c(C)ccc(C)c2nc1SCC(=O)Nc1cc(C)on1	none
Cc1ccc(S(=O)(=O)NC(=O)Nc2ccc(N(C)C)cc2)cc1	aSyn 5UTR act -111
CCOC(=O)c1cnc2ccc(Cl)cc2c1N1CCN(C)CC1	aSyn 5UTR act -97
N/C(=N\OC(=O)C12CC3CC(CC(C3)C1)C2)c1ccccn1	aSyn 5UTR act -110
CCOc1ccc2nc(SCC(=O)c3ccccc3)sc2c1	aSyn 5UTR act -100
Cc1cnc(NC(=O)c2ccncc2)s1	aSyn 5UTR act -65
CSc1nc(-c2ccccc2)nc(NC(C)=O)c1C(C)=O	aSyn 5UTR act -62
O=C(Nc1ccccc1F)c1cc(Cl)sc1Cl	aSyn 5UTR act -62.5
N#Cc1ccc(-c2cccnc2)nc1SCC(=O)c1ccccc1	aSyn 5UTR act -116
O=C(Nc1nc(-c2ccc(Cl)s2)cs1)c1ccco1	aSyn 5UTR act -203
Cn1c(=N)n(CC(=O)c2ccc(Cl)c(Cl)c2)c2ccccc21	none
Oc1ccc(/C=N/Nc2ncc(Cl)cc2Cl)cc1	aSyn 5UTR act -73
Cc1ccc(-c2cc(-c3c(C)nn(C)c(=O)c3N)[nH]n2)cc1	aSyn 5UTR act -110
Nc1nonc1-c1noc(CCCN2C(=O)c3ccccc3C2=O)n1	aSyn 5UTR act -108
O=C(Nc1ccc2nc(-c3ccccn3)[nH]c2c1)C1CCCCC1	aSyn 5UTR act -144
CCn1c(NC(=O)c2cccs2)nc2ccccc21	aSyn 5UTR act -89
C=CCNC(=O)C1CC(=O)N(c2ccc(OCC(=O)Nc3ccccc3)cc2)C1 (configuration not stated)	aSyn 5UTR act -94.4
c1ccc(Nc2ccnc(Nc3ccccc3)n2)cc1	aSyn 5UTR act -100.4
Cc1cccc2c1cnn2C(=O)Nc1ccccc1Cl	aSyn 5UTR act -143
CN(C)/C=C1\N=C(c2ccc3c(c2)OCO3)OC1=O	aSyn 5UTR act -116
CCCOc1ccc(C(=O)NC(=S)Nc2nc3ccccc3s2)cc1	aSyn 5UTR act -247
CC(=O)N(C)c1ccc(NC(=O)c2ccco2)cc1	aSyn 5UTR act -80
Cc1nc(NC(=O)c2ccc(Cl)cc2)nc2cc3c(cc12)OCO3	aSyn 5UTR act -84.1
c1ccc(CCNc2ncnc3ccccc23)cc1	aSyn 5UTR act -117
c1ccc(/N=C2\N=C(Nc3ccccn3)c3ccccc32)nc1	none
CCOc1ccc2nc(SCC(=O)N(C)C)[nH]c2c1	aSyn 5UTR act -92
COc1ccc(CCNC(=O)c2nonc2N)cc1	aSyn 5UTR act -85
Cc1cccc(-c2nsc(SCC(=O)N3CCCC3)n2)c1	aSyn 5UTR act -140
COc1ccc(C)cc1Nc1c2c(nc3ccccc13)CCC2	none
COc1ccc(C2CC(c3ccccc3)=NN2C(=O)c2cccs2)cc1 (configuration not stated)	aSyn 5UTR act -92
CCOC(=O)C1CCCN(Cc2cc(=O)oc3cc(C)ccc23)C1 (configuration not stated)	aSyn 5UTR act -75
C/C(CC(=O)Nc1ccc(C)c(Cl)c1)=N\NC(=O)c1ccccn1	aSyn 5UTR act -71
O=C(O)c1ccc(N=NNc2cccc([N+](=O)[O-])c2)cc1	aSyn 5UTR act -106.6
FC(F)Sc1ccc(NC(=S)NCc2ccccc2)cc1	aSyn 5UTR act -70
Clc1ccc(-c2ncc3ccccn23)cc1	aSyn 5UTR act -104
CCc1cccc2c(=O)c(C(=O)N3CCCCCC3)c[nH]c12	aSyn 5UTR act -78
O=C(Nc1nc2c(s1)CCc1ccccc1-2)c1cccs1	aSyn 5UTR act -110
N#Cc1nc(-c2cccs2)oc1NCCc1ccccc1	aSyn 5UTR act -111
C=CCc1cc(/C=C2/NC(=S)NC2=O)cc(OC)c1O	none
CCCNC(=O)OCCC12CC3CC(CC(C3)C1)C2	aSyn 5UTR act -92.2
O=C(Nc1cccnc1)c1ccc(-c2ccccc2)cc1	aSyn 5UTR act -162.8
O=C(c1cc2ccccc2o1)N1CCCCCC1	aSyn 5UTR act -64
N#Cc1c(NC(=S)NC(=O)c2ccccc2)sc2c1CCCC2	aSyn 5UTR act -96
Clc1cccc(/C=N/Nc2nc(Cl)nc3ccccc23)c1	aSyn 5UTR act -172
CC(C)CN1C(=O)c2ccc(NC(=O)c3ccco3)cc2C1=O	aSyn 5UTR act -84
NC(=O)COC(=O)c1ccccc1Nc1ccc(SC(F)F)cc1	aSyn 5UTR act -81.6
COc1ccc(NC(=O)n2ncc3c(C)cccc32)cc1	aSyn 5UTR act -88
O=C(CN1C(=O)c2ccccc2S1(=O)=O)c1ccc2c(c1)OCCCO2	none
Cc1ccc(CNC(=O)c2ccc3c(=O)c(O)c(-c4ccc(C)cc4)[nH]c3c2)cc1	none
CC(C)(C)n1ncc2c(=O)n(CC(=O)NC3CCCCC3)cnc21	aSyn 5UTR act -108
Cc1cccc(NC(=O)c2ccc(-c3ccccc3[N+](=O)[O-])o2)c1	aSyn 5UTR act -85.4
COc1cc(/C=N/Nc2nc3ccccc3s2)cc([N+](=O)[O-])c1O	aSyn 5UTR act -100
Cc1cc(Br)ccc1NC(=O)CNC(=O)Cn1ncc(Cl)c(Cl)c1=O	none
Cc1ccc(N/N=C(\C#N)C(=N)N2CCCCC2)cc1	aSyn 5UTR act -91
O=[N+]([O-])c1ccc(F)cc1OCc1nc(-c2cccs2)no1	aSyn 5UTR act -177
CN1CCN(/C=N/c2sc3c(c2C#N)CCCCC3)CC1	aSyn 5UTR act -147
ClC1(Cl)CC1CSc1nnc(-c2ccncc2)o1 (configuration not stated)	aSyn 5UTR act -66
COc1ccc(-c2n(CC(=O)OC3CC(C)CCC3C(C)C)c3ccccc3[n+]2C)cc1 (configuration not stated)	none
Cc1cc(C(=O)Nc2ccncc2)ccc1[N+](=O)[O-]	aSyn 5UTR act -64.8
CN(C)/C=C/c1onc(-c2ccccc2Cl)c1C#N	aSyn 5UTR act -87
CCN(CC)C(=N)/C(C#N)=N/Nc1ccccc1	aSyn 5UTR act -81
Cc1cccc(-n2nnc(C(=O)Nc3ccc(F)cc3)c2N)c1	aSyn 5UTR act -196
Cc1ccccc1C(=O)NC(C(=O)Nc1nc2c(s1)CCCC2)C(C)C (configuration not stated)	aSyn 5UTR act -66
CC(C)Sc1nc2ccc(N3C(=O)C4CCCCC4C3=O)cc2s1 (configuration not stated)	aSyn 5UTR act -126
C=CCC1(CC=C)CCCN1C(=O)C1CCC(=O)N(CCc2ccc(OC)cc2)C1 (configuration not stated)	aSyn 5UTR act -209.6
COc1ccc(-c2nnc(SCc3nc4ccccc4s3)n2C(C)C)cc1	aSyn 5UTR act -107
Cc1ccnc(NC(=O)CCNC(=O)c2ccccc2Cl)c1	aSyn 5UTR act -103.2
C/C(=N\Nc1ccc([N+](=O)[O-])cc1)c1ccco1	aSyn 5UTR act -179.5
CCCCN1C=CC(=C2C(=O)c3ccccc3C2=O)C=C1	none
CCS(=O)(=O)N1Cc2ccccc2CC1C(=O)Nc1ccc(F)c(F)c1 (configuration not stated)	aSyn 5UTR act -88
Cc1ccc(-n2cc(CN3CCC(CO)(Cc4ccccc4)CC3)cn2)cc1	aSyn 5UTR act -108
